Laboratory results taken from PubChem BioAssay.
For some of these results: Potency and affinity values are given separately. Activity calls are given as the source filed them.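 Rule for the calls, unless noted: active = primary screen inhibitor hit that blocks the TRPC4 channel at some tested dose, yielding a dose curve; inactive = the rest.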

Experiments:
[1] = system: TRPC4 beta (transient receptor potential cation channel C4), mouse; assay: activators of mouse TRPC4 channel, confirmation, cell-based, Fluo4 calcium, HEK293 TRPC4beta/mu-opioid, duplicates, 10 µM (AID 2426;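 active = fluorescence ratio normalized to control raised more than 50% in primary screen plus both repeat runs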;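 for activation: percent rise of integrated ratio over buffer wells lacking compound which define 0%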); details: Fluo4 calcium fluorescence, at 10 µM; hits give high values
[2] = system: transient receptor potential cation channel C4 beta (TRPC4), mouse; assay: activators of mouse TRPC4 channel, confirmation, cell-based, second round, Fluo4, HEK293 TRPC4beta/mu-opioid, 1 µM (AID 2461;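 active = primary screen active and over 50% activation in each of two duplicate runs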); details: Fluo4 calcium fluorescence, at 1 µM; hits give high values
[3] = system: TRPC4 (transient receptor potential cation channel C4 beta), mouse; assay: positive allosteric modulators of mouse TRPC4, confirmation, cell-based, second round, Fluo-4, HEK293 TRPC4beta/mu-opioid, 1 µM (AID 2554;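 active = primary screen hit whose fluorescence ratio, in both repeats, exceeds the weak agonist control mean by 3 SD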); details: DAMGO EC20, Fluo-4 calcium flux, at 1 µM; hits give high values
[4] = system: TRPC4 beta (transient receptor potential cation channel C4), mouse; assay: positive allosteric modulators of mouse TRPC4, confirmation, cell-based, Fluo-4, HEK293 TRPC4beta/mu-opioid (AID 2555;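 active = primary screen hit whose calcium fluorescence ratio, in both repeats, exceeds the weak agonist control mean by 3 SD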); details: DAMGO EC20, Fluo-4 calcium flux, at 10 µM; hits give high values
[5] = molecular target: Short transient receptor potential channel 4 (Mus musculus) (UniProt Q9QUQ5); assay: inhibitors of mouse TRPC4 channel, confirmation, cell-based, Fluo4, HEK293 TRPC4beta/mu-opioid (AID 2636;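 active = calcium signal cut by more than 3 SD below the full-agonist control yet still positive, in both repeats and the earlier primary screen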); details: DAMGO, Fluo4 calcium flux, at 10 µM; hits give high values
Chain of Short transient receptor potential channel 4 (Mus musculus) (Q9QUQ5 whole entry, looked up): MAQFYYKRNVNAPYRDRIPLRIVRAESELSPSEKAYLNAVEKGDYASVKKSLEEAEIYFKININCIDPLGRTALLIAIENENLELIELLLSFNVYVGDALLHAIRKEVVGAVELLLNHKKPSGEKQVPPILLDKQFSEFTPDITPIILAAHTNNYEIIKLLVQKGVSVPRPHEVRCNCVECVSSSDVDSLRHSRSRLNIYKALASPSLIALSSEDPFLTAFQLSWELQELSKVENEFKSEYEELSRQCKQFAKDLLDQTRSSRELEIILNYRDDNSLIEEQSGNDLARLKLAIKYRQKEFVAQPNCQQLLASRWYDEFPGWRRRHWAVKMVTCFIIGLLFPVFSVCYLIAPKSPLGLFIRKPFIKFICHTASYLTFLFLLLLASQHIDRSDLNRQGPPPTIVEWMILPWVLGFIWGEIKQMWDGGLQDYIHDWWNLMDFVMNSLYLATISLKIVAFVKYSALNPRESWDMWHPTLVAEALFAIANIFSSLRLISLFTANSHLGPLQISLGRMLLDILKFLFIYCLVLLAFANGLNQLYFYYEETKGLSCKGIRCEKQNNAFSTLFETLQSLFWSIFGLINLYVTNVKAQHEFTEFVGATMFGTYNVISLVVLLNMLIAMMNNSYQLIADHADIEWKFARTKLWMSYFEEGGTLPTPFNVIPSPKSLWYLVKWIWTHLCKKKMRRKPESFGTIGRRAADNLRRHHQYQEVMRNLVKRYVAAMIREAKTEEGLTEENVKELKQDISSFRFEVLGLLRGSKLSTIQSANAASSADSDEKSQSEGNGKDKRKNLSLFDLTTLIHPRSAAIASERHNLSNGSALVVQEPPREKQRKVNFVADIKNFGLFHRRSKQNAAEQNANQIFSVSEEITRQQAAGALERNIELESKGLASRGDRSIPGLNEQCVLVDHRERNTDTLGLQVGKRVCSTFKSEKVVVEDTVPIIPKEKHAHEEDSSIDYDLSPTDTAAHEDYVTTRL

[6] = molecular target: Short transient receptor potential channel 4 (Mus musculus) (UniProt Q9QUQ5); assay: inhibitors of mouse TRPC4 channel, confirmation, cell-based, second round, Fluo4, HEK293 TRPC4beta/mu-opioid, 1 µM (AID 2637;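 active = calcium signal ratio cut to more than 3 SD under the fully stimulated control mean yet still positive, in both repeats and the primary screen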); details: Fluo4 calcium flux, DAMGO, at 1 µM; hits give high values
[7] = molecular target: Short transient receptor potential channel 4 (Mus musculus) (UniProt Q9QUQ5); assay: mouse TRPC4 channel activators, dose response, cell-based, HEK293 TRPC4/mu-opioid, Fluo-4 calcium (AID 434937;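 active = primary screen activator hit with a dose response curve and TRPC4 channel activation at any tested dose; inactive = no activation, no dose response, or not a primary hit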)
[8] = molecular target: Short transient receptor potential channel 4 (Mus musculus) (UniProt Q9QUQ5); assay: mouse TRPC4 channel inhibitors, dose response, cell-based, HEK293 TRPC4/mu-opioid, Fluo-4 calcium (AID 434942)
[9] = molecular target: Short transient receptor potential channel 6 (Mus musculus) (UniProt Q61143); assay: inhibition of mouse TRPC6 channel, confirmation, selectivity assay for TRPC4 inhibitor project, cell-based, HEK293, membrane potential dye, duplicate (AID 434948;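 active = active in primary screen and both duplicates, each dropping signal beyond three positive-control SD with fluorescence still positive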); details: HEK293 TRPC6, membrane potential dye fluorescence, at 10 µM, stimulated with maximal-effect acetylcholine; hits give high values
Chain of Short transient receptor potential channel 6 (Mus musculus) (Q61143 whole entry, looked up): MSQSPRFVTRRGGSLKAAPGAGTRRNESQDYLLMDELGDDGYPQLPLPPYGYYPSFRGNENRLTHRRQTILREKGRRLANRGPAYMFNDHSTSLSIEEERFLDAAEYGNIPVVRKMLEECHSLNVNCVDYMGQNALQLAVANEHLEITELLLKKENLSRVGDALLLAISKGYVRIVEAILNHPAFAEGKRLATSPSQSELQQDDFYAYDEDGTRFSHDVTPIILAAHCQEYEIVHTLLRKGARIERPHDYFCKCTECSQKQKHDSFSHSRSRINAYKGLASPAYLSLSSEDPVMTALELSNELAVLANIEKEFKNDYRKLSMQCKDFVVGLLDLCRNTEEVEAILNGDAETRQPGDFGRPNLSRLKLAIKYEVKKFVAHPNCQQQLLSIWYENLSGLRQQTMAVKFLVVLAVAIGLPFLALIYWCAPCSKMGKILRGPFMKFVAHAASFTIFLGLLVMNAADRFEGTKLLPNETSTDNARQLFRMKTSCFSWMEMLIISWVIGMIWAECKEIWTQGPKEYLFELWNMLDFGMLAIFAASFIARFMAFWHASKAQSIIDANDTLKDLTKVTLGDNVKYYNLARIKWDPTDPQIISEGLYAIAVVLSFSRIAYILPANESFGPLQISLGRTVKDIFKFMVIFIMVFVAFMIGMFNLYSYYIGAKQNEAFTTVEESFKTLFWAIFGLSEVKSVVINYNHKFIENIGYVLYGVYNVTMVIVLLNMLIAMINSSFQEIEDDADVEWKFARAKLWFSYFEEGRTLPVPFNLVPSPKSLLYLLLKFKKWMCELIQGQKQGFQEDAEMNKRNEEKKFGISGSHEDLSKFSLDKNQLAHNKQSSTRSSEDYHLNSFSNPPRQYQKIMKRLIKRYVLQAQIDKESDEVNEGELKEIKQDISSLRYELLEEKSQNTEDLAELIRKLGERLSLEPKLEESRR

[10] = molecular target: Short transient receptor potential channel 6 (Mus musculus) (UniProt Q61143); assay: activation of mouse TRPC6 channel, confirmation, selectivity assay for TRPC4 activator project, cell-based, HEK293, membrane potential dye, duplicate (AID 434950;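 active = membrane potential signal rise above negative control mean plus 3 SD in both duplicates, also active in the earlier TRPC4 screen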;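 for activation: 0% = buffer only wells and 100% = acetylcholine maximal-effect wells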); details: HEK293 TRPC6, membrane potential fluorescence, at 10 µM; hits give high values
[11] = molecular target: Short transient receptor potential channel 6 (Mus musculus) (UniProt Q61143); assay: TRPC6 potentiation by TRPC4 potentiator hits, confirmation, selectivity assay for TRPC4 potentiator project, HEK293 cells, membrane potential dye, duplicate (AID 434952;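 active = compound raising the membrane signal above positive-control mean plus 3 SD in both repeats, and a primary screen hit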); details: HEK293 TRPC6, membrane potential dye fluorescence, at 10 µM, maximal acetylcholine added after compound; hits give high values
[12] = molecular target: Short transient receptor potential channel 4 (Mus musculus) (UniProt Q9QUQ5); assay: calcium flux activators in TRPC4/5HT1a cells, counter-screen for TRPC4 activator project, cell-based, second counter screen, HEK293 TRPC4/5HT1a, Fluo-4 (AID 434977;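 active = calcium signal rise above buffer-control mean plus 5 SD in both duplicates, and also a hit in the primary screen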;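 for activation: plate controls were assay buffer for no effect and maximal serotonin response for full effect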); details: Fluo-4 calcium flux, at 10 µM; hits give high values
[13] = calcium flux inhibitors in TRPC4/5HT1a cells, confirmation, counter-screen for TRPC4 inhibitor project, cell-based, second counter screen, HEK293 TRPC4/5HT1a, Fluo-4 (AID 434978;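 active = primary screen active whose calcium signal fell more than 3 SD beyond the full-serotonin control mean in both duplicate plates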;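 note: serotonin given first at submaximal then at maximal dose after compound preincubation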); details: Fluo-4 calcium flux, at 10 µM, serotonin added to trigger calcium flux; hits give high values
[14] = system: TRPC4 (mouse), co-expressed with 5HT1a in HEK293; assay: calcium flux potentiators in TRPC4/5HT1a cells, confirmation, counter-screen for TRPC4 potentiator project, cell-based, second counter screen, HEK293 TRPC4/5HT1a, Fluo-4 (AID 434979;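 active = signal rise over 3 SD above mean of control wells given weak agonist, in both repeats and first screen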); details: Fluo-4 calcium flux, at 10 µM, serotonin added at its EC20 dose; hits give high values
[15] = calcium flux activation in mu-opioid HEK293 cells, confirmation, counter-screen for TRPC4 activator project, cell-based, HEK293 mu-opioid receptor line (AID 449723;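 active = hit in primary screen, with calcium signal over 5 SD above buffer well mean in both duplicates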;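 note: counter screen cells carry the mu-opioid receptor alone and lack TRPC4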); details: Fluo-4 calcium fluorescence, at 10 µM; hits give high values
[16] = calcium flux enhancement in mu-opioid HEK293 cells, confirmation, counter-screen for TRPC4 allosteric potentiator project, cell-based, HEK293 mu-opioid receptor line (AID 449724;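 active = calcium signal rise more than 3 SD above the low-dose agonist control mean, in both duplicate plates and the primary screen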); details: Fluo-4 calcium flux, at 10 µM, compound added before EC20 DAMGO stimulus; hits give high values
[17] = molecular target: Short transient receptor potential channel 4 (Mus musculus) (UniProt Q9QUQ5); assay: TRPC4 positive allosteric modulators, dose response, cell-based, HEK293 TRPC4/mu-opioid, Fluo-4 calcium, EC20 DAMGO (AID 434941;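 active = earlier screen potentiator hit that boosts the TRPC4 ion channel at some dose, with a dose response; inactive = no potentiation, no dose response, or not a prior hit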;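 note: calcium entry triggered by an EC20 dose of DAMGO at the co-expressed mu-opioid receptor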)

CCCCN(CC)CCNC(=O)c1cc2c(=O)n(C)c3ccccc3c2s1
active: potentiation [3] 31% | potentiation [4] 9% | potentiation [14] 8.16%
inactive: outcome [1] | outcome [2] | outcome [5] | outcome [6] | outcome [7] | outcome [8] | outcome [9] | outcome [10] | outcome [11] | outcome [12] | outcome [13] | outcome [15] | outcome [16]

CCCC1(c2ccccc2)NC(=O)N(CC(=O)c2[nH]c(C)c(C(=O)OCC)c2C)C1=O (configuration not stated)
inactive: outcome [1] | outcome [2] | outcome [3] | outcome [5] | outcome [6] | outcome [7] | outcome [8] | outcome [9] | outcome [10] | outcome [11] | outcome [12] | outcome [13] | outcome [15] | outcome [16]
active: potentiation [4] 18% | potentiation [14] 35.6%

CCCCC(=O)NC(=S)NNC(=O)c1ccc(Cl)cc1Cl
inactive: outcome [2] | outcome [3] | outcome [4] | outcome [5] | outcome [6] | outcome [17] | outcome [8] | outcome [9] | outcome [11] | outcome [13] | outcome [14] | outcome [16]
active: activation [1] 196% | activation [10] 31.5% | activation [12] 76.5% | activation [15] 43.7%

Cc1noc(C)c1CCC(=O)NC1CCCN(Cc2ccc(CC(C)C)cc2)C1 (configuration not stated)
active: activation [1] 75% | activation [10] 46% | activation [12] 20.6%
inactive: outcome [2] | outcome [3] | outcome [4] | outcome [5] | outcome [6] | outcome [17] | outcome [8] | outcome [9] | outcome [11] | outcome [13] | outcome [14] | outcome [15] | outcome [16]

C1CCN(c2nc(N3CCCC3)nc(N3CCNCC3)n2)C1
active: potentiation [14] 18.4%
inactive: outcome [1] | outcome [2] | outcome [3] | outcome [4] | outcome [5] | outcome [6] | outcome [7] | outcome [8] | outcome [9] | outcome [10] | outcome [11] | outcome [12] | outcome [13] | outcome [15] | outcome [16]

O=C(NCc1ccccc1)C1=C[C@H](c2ccc(C(F)(F)F)cc2)C[C@H](OCc2ccc(CO)cc2)O1
active: potentiation [4] 51% | potentiation [14] 111%
inactive: outcome [1] | outcome [2] | outcome [3] | outcome [5] | outcome [6] | outcome [7] | outcome [8] | outcome [9] | outcome [10] | outcome [11] | outcome [12] | outcome [13] | outcome [15] | outcome [16]

O=C(CCN1CCN(Cc2ccccc2)CC1)Nc1ccc(OCc2ccccc2)cc1
active: potentiation [4] 12% | potentiation [14] 25.1%
inactive: outcome [1] | outcome [2] | outcome [3] | outcome [5] | outcome [6] | outcome [7] | outcome [8] | outcome [9] | outcome [10] | outcome [11] | outcome [12] | outcome [13] | outcome [15] | outcome [16]
